Inconclusive results are not listed. Activity calls are given as the source filed them. Rule for the calls: active = hit-call score of the fitted dose curve at least 0.9, where 1 is the maximum; inconclusive = response in the unintended direction; inactive = score below 0.9.
Columns and labels:
[1] = system: frog Estrogen Receptor (ESR1), gene 398734; test: ATG_frER1_XSP1: Attagene TRANS-FACTORIAL Multi-Species (XSP1) HepG2 Assay for frog Estrogen Receptor (ESR1) (AID 2283777)
Procedure, shortened: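 After transient transfection and 24 h compound treatment, total RNA from HepG2 cells was reverse-transcribed, amplified, FAM-labeled and resolved by capillary electrophoresis. Signal increases were fitted against DMSO controls.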

[2] = system: zebrafish Estrogen Receptor (ESR2A), gene 317734; test: ATG_zfER2a_XSP1: Attagene TRANS-FACTORIAL Multi-Species (XSP1) HepG2 Assay for zebrafish Estrogen Receptor (ESR2A) (AID 2283778)
Procedure, shortened: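 Gain-of-signal reporter transcription readout from GAL4-UAS units in transiently transfected HepG2 cells, 24 h exposure, 3 nM 6-alpha-fluorotestosterone co-present. Detection by RT-PCR with capillary electrophoresis fluorescence.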

[3] = target: chicken Estrogen Receptor (ESR1), ESR1 (gene 396099) (UniProt P06212); test: ATG_chERa_XSP1: Attagene TRANS-FACTORIAL Multi-Species (XSP1) HepG2 Assay for chicken Estrogen Receptor (ESR1) (AID 2283779)
Chain of chicken Estrogen Receptor (ESR1), ESR1 (gene 396099) (P06212 whole entry, looked up, the tested form may be a part): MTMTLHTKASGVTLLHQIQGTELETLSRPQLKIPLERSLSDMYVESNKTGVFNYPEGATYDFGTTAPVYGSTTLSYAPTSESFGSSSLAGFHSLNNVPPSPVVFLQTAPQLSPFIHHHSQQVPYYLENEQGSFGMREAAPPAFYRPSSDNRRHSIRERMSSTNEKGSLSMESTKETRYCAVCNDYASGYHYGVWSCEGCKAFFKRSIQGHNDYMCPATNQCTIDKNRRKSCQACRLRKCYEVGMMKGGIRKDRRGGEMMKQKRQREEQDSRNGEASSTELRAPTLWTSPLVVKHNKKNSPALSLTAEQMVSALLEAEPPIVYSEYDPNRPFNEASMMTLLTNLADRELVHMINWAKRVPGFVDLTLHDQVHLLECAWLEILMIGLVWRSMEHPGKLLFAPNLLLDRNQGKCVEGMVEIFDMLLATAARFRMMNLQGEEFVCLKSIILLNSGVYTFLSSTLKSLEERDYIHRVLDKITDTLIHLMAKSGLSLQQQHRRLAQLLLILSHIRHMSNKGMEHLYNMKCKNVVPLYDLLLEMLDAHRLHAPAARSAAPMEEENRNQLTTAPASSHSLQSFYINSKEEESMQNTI
Procedure, shortened: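 Gain-of-signal reporter transcription, relative to DMSO, was scored in transiently transfected HepG2 cells after a 24 h dose. Fluorescence intensity of amplified, digested reporter cDNA fragments served as the endpoint.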

[4] = target: Estrogen receptor (Homo sapiens) (UniProt P03372); test: ATG_hERa_XSP1: Attagene TRANS-FACTORIAL Multi-Species (XSP1) HepG2 Assay for human Estrogen Receptor (ESR1) (AID 2283780)
Chain of Estrogen receptor (Homo sapiens) (P03372 whole entry, looked up, the tested form may be a part): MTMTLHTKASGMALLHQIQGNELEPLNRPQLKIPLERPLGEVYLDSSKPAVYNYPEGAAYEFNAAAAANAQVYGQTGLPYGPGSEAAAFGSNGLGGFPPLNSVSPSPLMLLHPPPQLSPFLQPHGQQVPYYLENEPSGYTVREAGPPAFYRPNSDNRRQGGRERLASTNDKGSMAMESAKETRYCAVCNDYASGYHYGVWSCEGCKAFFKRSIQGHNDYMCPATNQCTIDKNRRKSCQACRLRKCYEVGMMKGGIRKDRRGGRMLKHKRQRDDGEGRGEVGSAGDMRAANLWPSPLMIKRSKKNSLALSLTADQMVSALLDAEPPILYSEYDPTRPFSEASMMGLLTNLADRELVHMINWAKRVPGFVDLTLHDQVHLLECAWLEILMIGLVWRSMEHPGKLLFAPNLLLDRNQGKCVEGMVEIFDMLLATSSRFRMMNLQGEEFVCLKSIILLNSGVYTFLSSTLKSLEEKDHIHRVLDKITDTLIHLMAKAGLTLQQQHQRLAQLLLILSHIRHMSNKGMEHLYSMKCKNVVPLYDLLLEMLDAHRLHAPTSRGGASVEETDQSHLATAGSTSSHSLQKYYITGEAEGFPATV
Procedure, shortened: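 Reporter transcripts from multiplexed GAL4-UAS units driven by NR-Gal4 chimeras in transiently transfected HepG2 were measured by RT-PCR with capillary electrophoresis 24 h post-dose, with 3 nM 6-alpha-fluorotestosterone present; gain-of-signal relative to DMSO.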

[5] = system: turtle Estrogen Receptor (ESR1), gene 101933533; test: ATG_trERa_XSP1: Attagene TRANS-FACTORIAL Multi-Species (XSP1) HepG2 Assay for turtle Estrogen Receptor (ESR1) (AID 2283781)
Procedure, shortened: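 Cell-based chimeric NR-Gal4 transactivation; HepG2; 24 h dosing; mRNA reporter detected by RT-PCR and capillary electrophoresis fluorescence.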

[6] = system: turtle Androgen Receptor (AR), gene 101947425; test: ATG_trAR_XSP1: Attagene TRANS-FACTORIAL Multi-Species (XSP1) HepG2 Assay for turtle Androgen Receptor (AR) (AID 2283786)
Procedure, shortened: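 Partial androgen stimulation is provided by 3 nM 6-alpha-fluorotestosterone in a multi-species trans-factorial panel expressing a turtle AR–GAL4 fusion in HepG2. After 24 h, reporter mRNA is measured by RT-PCR and capillary electrophoresis and fitted upward against DMSO.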

[7] = target: GAL4 Transcription Factor (Internal Marker), GAL4 (gene 855828) (UniProt P04386); test: ATG_GAL4_XSP1: Attagene TRANS-FACTORIAL Multi-Species (XSP1) HepG2 Assay for GAL4 Transcription Factor (Internal Marker) (AID 2283789)
Chain of GAL4 Transcription Factor (Internal Marker), GAL4 (gene 855828) (P04386 whole entry, looked up, the tested form may be a part): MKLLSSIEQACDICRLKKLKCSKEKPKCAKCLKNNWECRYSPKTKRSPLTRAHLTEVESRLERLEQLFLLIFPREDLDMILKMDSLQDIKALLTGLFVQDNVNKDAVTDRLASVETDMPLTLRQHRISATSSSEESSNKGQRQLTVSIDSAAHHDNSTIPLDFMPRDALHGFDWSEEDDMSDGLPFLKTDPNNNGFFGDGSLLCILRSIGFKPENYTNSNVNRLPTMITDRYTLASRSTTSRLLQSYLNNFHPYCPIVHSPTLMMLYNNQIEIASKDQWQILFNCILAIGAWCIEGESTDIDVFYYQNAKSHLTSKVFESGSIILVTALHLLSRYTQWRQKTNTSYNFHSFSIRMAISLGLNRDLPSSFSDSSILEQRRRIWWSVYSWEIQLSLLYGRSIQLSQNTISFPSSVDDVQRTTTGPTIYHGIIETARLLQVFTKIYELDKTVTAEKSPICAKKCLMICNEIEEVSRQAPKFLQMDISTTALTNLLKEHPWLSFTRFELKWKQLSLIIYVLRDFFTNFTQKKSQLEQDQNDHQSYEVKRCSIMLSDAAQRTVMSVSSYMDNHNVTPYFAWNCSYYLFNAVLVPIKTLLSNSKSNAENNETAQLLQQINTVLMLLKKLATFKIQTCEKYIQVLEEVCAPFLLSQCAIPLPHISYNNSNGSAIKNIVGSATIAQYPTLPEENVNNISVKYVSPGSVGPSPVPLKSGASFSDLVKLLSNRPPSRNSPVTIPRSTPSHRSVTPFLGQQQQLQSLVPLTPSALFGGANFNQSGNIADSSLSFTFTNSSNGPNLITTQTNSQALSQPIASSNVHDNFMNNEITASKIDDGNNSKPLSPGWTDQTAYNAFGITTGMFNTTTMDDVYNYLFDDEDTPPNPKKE
Procedure, shortened: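 This background-control endpoint measures GAL4-driven reporter mRNA via RT-PCR and capillary electrophoresis of labelled fragments. Transiently transfected HepG2 cells were treated 24 h, with 3 nM 6-alpha-fluorotestosterone included, and gain-of-signal was fitted against DMSO.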

[8] = ATG_M_06_XSP1: Attagene TRANS-FACTORIAL Multi-Species (XSP1) HepG2 Assay for M06 Transcription Factor (Internal Marker) (AID 2283790)
Procedure, shortened: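 This background-control readout tracks M06 reporter mRNA, measured by RT-PCR and capillary electrophoresis. HepG2 cells transiently carrying the GAL4-UAS reporter panel were dosed for 24 h with 3 nM 6-alpha-fluorotestosterone added for partial AR stimulation; increases were scored relative to DMSO.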

[9] = ATG_M_61_XSP1: Attagene TRANS-FACTORIAL Multi-Species (XSP1) HepG2 Assay for M61 Transcription Factor (Internal Marker) (AID 2283797)
Procedure, shortened: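 Background-control readout: reporter transcripts measured by RT-PCR and capillary electrophoresis 24 h after dosing transiently transfected HepG2 multi-reporter cells, with 3 nM 6-alpha-fluorotestosterone present. Fitted in the positive direction relative to DMSO.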

[10] = ATG_M_19_XSP1: Attagene TRANS-FACTORIAL Multi-Species (XSP1) HepG2 Assay for M19 Transcription Factor (Internal Marker) (AID 2283798)
Procedure, shortened: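 Readout is reporter mRNA induction quantified via RT-PCR, 6-FAM labeling, HpaI digestion and capillary electrophoresis, fitted in the positive direction versus DMSO baseline. Transfected HepG2 cells exposed 24 h, medium including 3 nM 6-alpha-fluorotestosterone.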

[11] = ATG_M_32_XSP1: Attagene TRANS-FACTORIAL Multi-Species (XSP1) HepG2 Assay for M32 Transcription Factor (Internal Marker) (AID 2283799)
Procedure, shortened: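 Reporter transcripts from the M32 internal-control unit measured by RT-PCR, FAM labelling, HpaI digestion and capillary electrophoresis after 24 h compound exposure of transfected HepG2, 3 nM 6-alpha-fluorotestosterone included; DMSO baseline, positive-direction fit.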

[12] = target: mouse Peroxisome Proliferator-activated Receptor gamma (PPARg), Pparg (gene 19016) (UniProt P37238); test: ATG_mPPARg_XSP1: Attagene TRANS-FACTORIAL Multi-Species (XSP1) HepG2 Assay for mouse Peroxisome Proliferator-activated Receptor gamma (PPARg) (AID 2283802)
Chain of mouse Peroxisome Proliferator-activated Receptor gamma (PPARg), Pparg (gene 19016) (P37238 whole entry, looked up, the tested form may be a part): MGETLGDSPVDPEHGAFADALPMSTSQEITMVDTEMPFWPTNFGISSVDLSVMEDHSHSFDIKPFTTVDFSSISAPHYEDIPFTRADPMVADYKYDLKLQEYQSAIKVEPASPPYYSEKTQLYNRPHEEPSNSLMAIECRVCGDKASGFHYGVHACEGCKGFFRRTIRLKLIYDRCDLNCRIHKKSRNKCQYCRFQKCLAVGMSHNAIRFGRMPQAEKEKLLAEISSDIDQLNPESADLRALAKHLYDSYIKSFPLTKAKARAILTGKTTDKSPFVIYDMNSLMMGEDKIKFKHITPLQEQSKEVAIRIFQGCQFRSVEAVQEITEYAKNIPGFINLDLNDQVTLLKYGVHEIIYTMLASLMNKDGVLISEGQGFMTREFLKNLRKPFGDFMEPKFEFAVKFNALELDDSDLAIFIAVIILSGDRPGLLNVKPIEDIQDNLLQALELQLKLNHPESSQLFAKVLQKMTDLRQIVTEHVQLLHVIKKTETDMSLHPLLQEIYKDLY
Procedure, shortened: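 Readout is reporter mRNA induction, measured by RT-PCR with 6-FAM labelling, HpaI digestion and capillary electrophoresis, 24 h post-dose relative to DMSO. Transient multi-reporter transfection of human HepG2 with mouse PPARg–GAL4 fusion; 3 nM 6-alpha-fluorotestosterone included.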

[13] = target: Nuclear receptor subfamily 1 group I member 2 (Mus musculus) (UniProt O54915); test: ATG_mPXR_XSP1: Attagene TRANS-FACTORIAL Multi-Species (XSP1) HepG2 Assay for mouse Pregnane X Receptor (PXR) (AID 2283803)
Chain of Nuclear receptor subfamily 1 group I member 2 (Mus musculus) (O54915 whole entry, looked up, the tested form may be a part): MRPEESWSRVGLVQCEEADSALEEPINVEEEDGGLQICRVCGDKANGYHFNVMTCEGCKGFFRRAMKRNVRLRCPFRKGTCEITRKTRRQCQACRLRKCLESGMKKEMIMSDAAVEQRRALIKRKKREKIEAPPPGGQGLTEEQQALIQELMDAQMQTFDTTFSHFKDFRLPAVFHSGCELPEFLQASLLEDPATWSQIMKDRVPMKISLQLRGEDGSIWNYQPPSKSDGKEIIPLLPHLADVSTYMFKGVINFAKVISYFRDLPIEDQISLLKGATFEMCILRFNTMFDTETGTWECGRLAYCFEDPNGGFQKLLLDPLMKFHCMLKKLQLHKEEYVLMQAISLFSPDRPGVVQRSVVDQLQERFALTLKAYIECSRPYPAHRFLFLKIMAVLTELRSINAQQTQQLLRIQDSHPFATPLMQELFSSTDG
Procedure, shortened: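 Transiently transfected HepG2 cells expressing a receptor-Gal4 chimera drive a GAL4-UAS reporter; 3 nM 6-alpha-fluorotestosterone included. Reporter mRNA read 24 h post-dose by RT-PCR and capillary electrophoresis; gain of signal relative to DMSO.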

[14] = target: frog Thyroid hormone Receptor alpha (TRa), thra-a (gene 397942) (UniProt P15204); test: ATG_frTRa_XSP1: Attagene TRANS-FACTORIAL Multi-Species (XSP1) HepG2 Assay for frog Thyroid hormone Receptor alpha (TRa) (AID 2283804)
Chain of frog Thyroid hormone Receptor alpha (TRa), thra-a (gene 397942) (P15204 whole entry, looked up, the tested form may be a part): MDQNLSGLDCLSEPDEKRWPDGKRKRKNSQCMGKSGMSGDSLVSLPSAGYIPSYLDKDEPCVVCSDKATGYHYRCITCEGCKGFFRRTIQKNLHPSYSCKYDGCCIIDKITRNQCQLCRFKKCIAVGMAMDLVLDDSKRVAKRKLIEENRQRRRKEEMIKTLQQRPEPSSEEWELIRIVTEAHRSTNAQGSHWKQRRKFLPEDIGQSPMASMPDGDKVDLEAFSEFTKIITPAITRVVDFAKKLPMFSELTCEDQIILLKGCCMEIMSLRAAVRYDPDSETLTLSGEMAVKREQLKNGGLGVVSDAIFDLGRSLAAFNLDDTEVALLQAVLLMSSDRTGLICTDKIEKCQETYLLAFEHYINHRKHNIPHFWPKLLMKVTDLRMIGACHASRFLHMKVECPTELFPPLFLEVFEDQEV
Procedure, shortened: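 Reporter transcript induction, measured by RT-PCR with 6-FAM labelling and capillary electrophoresis, 24 hr after dosing transiently transfected HepG2 cells expressing a frog TRa-GAL4 fusion; medium contained 3 nM 6-alpha-fluorotestosterone; increase over DMSO scored.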

[15] = target: AR (gene 367) (UniProt P10275); test: ACEA_AR_agonist_80hr: ACEA Biosciences xCELLigence Real-Time Cell Analysis on Androgen Receptor Agonism for Proliferation (AID 2283783);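 note: hits increase impedance growth signal above DMSO baseline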
Chain of AR (gene 367) (P10275 whole entry, looked up): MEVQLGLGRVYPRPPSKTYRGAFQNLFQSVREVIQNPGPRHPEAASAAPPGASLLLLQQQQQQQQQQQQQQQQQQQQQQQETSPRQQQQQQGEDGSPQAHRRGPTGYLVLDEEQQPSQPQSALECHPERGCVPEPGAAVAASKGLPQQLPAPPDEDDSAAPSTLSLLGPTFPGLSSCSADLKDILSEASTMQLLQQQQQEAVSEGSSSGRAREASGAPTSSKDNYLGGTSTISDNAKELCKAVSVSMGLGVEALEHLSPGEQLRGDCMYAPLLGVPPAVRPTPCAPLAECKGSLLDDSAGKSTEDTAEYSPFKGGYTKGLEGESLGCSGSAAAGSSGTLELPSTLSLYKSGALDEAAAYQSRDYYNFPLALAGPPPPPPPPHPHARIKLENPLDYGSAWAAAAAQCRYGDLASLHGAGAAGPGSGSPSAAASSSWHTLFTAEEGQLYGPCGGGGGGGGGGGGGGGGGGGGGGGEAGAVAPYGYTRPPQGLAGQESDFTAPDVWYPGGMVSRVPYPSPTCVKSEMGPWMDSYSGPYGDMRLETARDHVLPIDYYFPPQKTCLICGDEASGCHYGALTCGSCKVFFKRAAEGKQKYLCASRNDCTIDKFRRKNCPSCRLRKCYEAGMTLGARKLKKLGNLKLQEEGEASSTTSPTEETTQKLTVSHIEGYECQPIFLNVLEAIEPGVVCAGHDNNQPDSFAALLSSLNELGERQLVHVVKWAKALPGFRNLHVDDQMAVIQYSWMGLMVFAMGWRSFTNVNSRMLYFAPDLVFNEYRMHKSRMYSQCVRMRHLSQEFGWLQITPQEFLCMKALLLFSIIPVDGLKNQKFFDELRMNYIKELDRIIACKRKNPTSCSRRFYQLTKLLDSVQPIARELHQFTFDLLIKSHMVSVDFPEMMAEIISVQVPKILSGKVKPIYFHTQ
Procedure, shortened: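 Real-time cell-growth kinetics were recorded by electrode impedance in 22Rv1 cells exposed to test chemicals up to 100 uM final; the 80 h timepoint served as the readout, fitted upward relative to DMSO controls, in biological duplicate.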

[16] = target: AR (gene 367) (UniProt P10275); test: ACEA_AR_antagonist_80hr: ACEA Biosciences xCELLigence Real-Time Cell Analysis on Androgen Receptor Antagonism for Proliferation (AID 2283787);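 note: 22Rv1 human prostate cancer cells with growth followed by electrical impedance; hits lower the impedance growth signal relative to DMSO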
Procedure, shortened: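 Using 22Rv1 cells held in assay medium, we dosed compounds (100 uM maximum final, 1:4 serial, eight points, 0.5% DMSO at top) and recorded cell-electrode impedance; the 80 hr timepoint was analyzed against DMSO.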

## O=C(c1ccccc1)c1ccc(O)cc1O
[1]
  AC50: 652 nM (active)
[2]
  AC50: 1650 nM (active)
[3]
  AC50: 1550 nM (active)
[4]
  AC50: 3150 nM (active)
[5]
  AC50: 2240 nM (active)
[6]
  outcome: inactive
[7]
  outcome: inactive
[8]
  outcome: inactive
[9]
  outcome: inactive
[10]
  outcome: inactive
[11]
  outcome: inactive
[12]
  outcome: inactive
[13]
  outcome: inactive

## C[C@]12CC[C@H]3C(=CCc4cc(O)ccc43)[C@@H]1CCC2=O
[1]
  AC50: 20.2 nM (active)
[2]
  AC50: 13.9 nM (active)
[3]
  AC50: 6.59 nM (active)
[5]
  AC50: 5.94 nM (active)
[8]
  outcome: inactive
[9]
  outcome: inactive
[14]
  outcome: inactive

## OCC1CCCO1 (stereo not drawn)
[15]
  AC50: 585 nM (active)

## F[Si-2](F)(F)(F)(F)F
[15]
  outcome: inactive
[16]
  outcome: inactive
